PrPC TRFRET: reduces human prion protein on the cell surface. P04156. cell surface PrPC, TR-FRET read-out. inhibition, % at 13.8 µM. actives 0.43% (n = 370,000). AID 720596; in the data active = inhibition above about 24%; note: 0% = median of the test wells and 100% = reference compound wells
SARS 3CLpro inh: SARS-CoV 3CLpro protease inhibition; P0C6X7; recombinant SARS-CoV 3CLpro, quenched FRET peptide cleavage; inhibition, % at 6 µM; actives 0.14% (n = 290,000); in the data active = inhibition above about 12%
GDH-TPI counter: GDH-TPI coupled enzyme inhibition counter-screen; GDH-TPI coupled enzyme counterscreen, NADH absorbance; inhibition, % at 4.8 µM; actives 1.2% (n = 360,000); AID 588335; in the data active = inhibition above about 30%;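 note: 0% = DMSO wells and 100% = wells lacking the enzyme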
BH1578 lux ind: induces V. cholerae light production without autoinducers. V. cholerae BH1578 lux reporter, luminescence, 6 h. activation, % at 18.7 µM. actives 0.16% (n = 350,000); in the data active = activation mostly above about 9.7%, no sharp cut-off
Mtb FBA inh: Mtb fructose-bisphosphate aldolase inhibition; purified M. tuberculosis FBA, fluorescence read-out; inhibition, % at 1 µM; actives 2.3% (n = 360,000); in the data active = inhibition above about 27%;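 note: 0% = vehicle and 100% = reference inhibitor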
Target sequence (P9WQA3 whole entry, looked up): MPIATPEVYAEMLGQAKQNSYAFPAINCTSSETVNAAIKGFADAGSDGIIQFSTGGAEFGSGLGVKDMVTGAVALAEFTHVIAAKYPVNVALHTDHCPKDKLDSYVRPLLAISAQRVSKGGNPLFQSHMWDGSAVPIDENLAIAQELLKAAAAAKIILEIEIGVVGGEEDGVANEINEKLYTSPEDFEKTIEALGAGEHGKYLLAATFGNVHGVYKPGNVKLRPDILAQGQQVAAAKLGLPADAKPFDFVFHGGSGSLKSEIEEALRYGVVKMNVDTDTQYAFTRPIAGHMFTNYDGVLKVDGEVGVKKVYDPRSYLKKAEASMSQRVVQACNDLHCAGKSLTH
* marks the source's active call; other numbers are inactive results; i = inactive; . = no result given; + = active, no number. Shown are actives, neighbours in structure and some others; about 3.9% of the full set was active somewhere.

SMILES | PrPC TRFRET | SARS 3CLpro inh | GDH-TPI counter | BH1578 lux ind | Mtb FBA inh
COc1ccc(Cl)cc1NC(=O)C(C)N(C)Cc1ccc(C(F)(F)F)cc1 (stereo unspecified) | 4 | 2 | 4 | 0 | 2
CCNc1nc(C)c(CN(C(C)=O)c2ccccc2)nc1C#N | -13 | -2 | 8 | 0 | 126*
O=C(N/N=C\C=C\c1ccc2c(c1)OCO2)c1ccc(F)cc1 | 0 | 0 | 30 | 0 | 6
Cc1cc(NCCCn2ccnc2)n2c(nc3ccccc32)c1C#N | -1 | -6 | 9 | 0 | 70*
N=C1/C(=C/c2ccc(-c3cccc(C(=O)O)c3)o2)C(=O)N=C2SC(CC(=O)N3CCOCC3)=NN12 | -3 | -4 | 8 | 0 | -7
O=C(N/N=C/c1ccc(-c2cccc(C(F)(F)F)c2)o1)c1ccccc1Br | 4 | 4 | 54* | i | 2
C=CCNc1oc(/C=C/c2ccccc2)nc1C#N | -4 | 5 | 48* | 0 | +
Cc1ccc(-n2nc3c(N4CCC(C(=O)NCc5cccc(F)c5)CC4)nnc(C)c3c2C)cc1 | . | 1 | -1 | 1 | 2
COc1ccc(-c2ccccc2NC(=O)C2CCCN(Cc3ccc(C)o3)C2)cc1 (stereo unspecified) | -1 | -2 | 4 | -1 | 0
COc1ccc(NC(=O)CN(C)C(=O)CSc2nc3ccccc3s2)cc1 | 1 | . | -2 | 20* | 0
CCCCCCOc1ccc(NC(=O)CC2C(=O)N(CC)C(=S)N2Cc2ccco2)cc1 (stereo unspecified) | -1 | 5 | 1 | 0 | 4
CCNC(COC(=O)c1ccc([N+](=O)[O-])cc1)C1CCCCC1 (stereo unspecified) | 7 | . | 3 | -1 | 3
CCN(CC)C(=O)c1c(C)nc2ccccn12 | . | -3 | 2 | i | 1
O=[N+]([O-])c1cccc(COc2ncnc3cc([N+](=O)[O-])ccc23)c1 | -53 | 3 | 35* | 0 | 3
CCc1ccc(C2=NN(c3ccc(S(N)(=O)=O)cc3)C(c3ccc(F)cc3)C2)cc1 (stereo unspecified) | 5 | 6 | 11 | 3 | +
COc1ccc2c(C)c(Cl)c(=O)oc2c1 | -6 | -5 | 16 | 1 | 153*
Cc1ccc(N=C2NC(=O)/C(=C\c3ccsc3)S2)c(C)c1 | 4 | 7 | 33* | 0 | -3
CC1=CC2=NC(=O)CC(C)(C(=O)N(CC(=O)NC(C)(C)C)C3CCCC3)N2C=C1 (stereo unspecified) | -4 | -2 | 2 | -1 | 9
COc1ccc(-c2c3c(=O)n(C)c(=O)n(C)c3cn2C2CCCCC2)cc1 | 15 | -4 | 7 | i | 5
COC(=O)c1ccc(-c2ccc(/C=N/N3C(=O)C4C5C=CC(C6CC56)C4C3=O)o2)cc1 (stereo unspecified) | 0 | -2 | 34* | 0 | 4
COc1cc(NC(=O)COc2ccccc2[N+](=O)[O-])ccc1NC(=O)c1cccs1 | 16 | 3 | 41* | -1 | 0
CC(=O)c1ccc(N2CCN(S(=O)(=O)c3cn(C)cn3)CC2)cc1 | -7 | 1 | 37* | -2 | 3
COCc1c(C(=O)N/N=C/c2ccc(C)o2)nnn1-c1nonc1N | -5 | 0 | 38* | 0 | -3
COc1cc(/C=N/NC(=S)NC2CC3CC2C2C=CCC32)ccc1O (stereo unspecified) | 5 | 0 | 37* | i | 1
CCCCOCCCn1c(-c2ccco2)nc2nc3ccccc3nc21 | -3 | 0 | 29 | -3 | +
SMILES | PrPC TRFRET | SARS 3CLpro inh | GDH-TPI counter | BH1578 lux ind | Mtb FBA inh
Cc1ccc2[nH]c(C)c(/C=N/Nc3nc4ccccc4s3)c2c1 | 8 | 3 | 38* | . | 1
O=C(CNc1ccc(Br)cc1)Nc1ccc(S(=O)(=O)N2CCCC2)cc1 | 1 | . | 14 | 0 | -4
CC(C)(C)c1ccc(S(=O)(=O)NC(=O)C2(C)CCN2C(=O)C2CC2)cc1 (stereo unspecified) | -6 | . | 3 | 0 | -2
O=C(COc1ccccc1F)c1ccc(O)cc1O | -1 | -3 | 50* | 1 | -2
O=C1/C(=C/c2ccc3c(c2)OCO3)Oc2cc(OCC(=O)N3CCC[C@H]3C(=O)O)ccc21 | . | 4 | 14 | 0 | -4
CCOCCCNC(=O)c1cc2c(s1)-c1ccccc1SC2 | 2 | 1 | 4 | 0 | -4
CC(C)Nc1ncnc2c1ncn2[C@H]1CN(C2CCCC2)C[C@@H](CO)O1 | 1 | . | -3 | 0 | 1
COc1cccc(N2CCN(c3ncnc4c3[nH]c3ccc(F)cc34)CC2C)c1 (stereo unspecified) | 85* | 1 | -4 | 0 | 0
CCc1c(C)c(C#N)c2nc3ccccc3n2c1NCCCN(C)C | -12 | . | 7 | i | 3
COCCN1C(=O)C(=O)/C(=C(/O)c2cccc(OC)c2)C1c1ccco1 (stereo unspecified) | -4 | 1 | 35* | -1 | -3
COc1cccc(/C=N/Nc2cc(-n3nc(C)cc3-c3ccccc3)ncn2)c1O | -2 | -4 | 35* | 0 | -1
Cc1cccn2c(=O)c3cc(C(=O)NCc4ccco4)c(=N)n(CCOCCO)c3nc12 | . | -3 | 16 | . | +
OCCCNc1ncnc2c1ncn2[C@H]1CN(Cc2ccc3c(c2)OCO3)C[C@@H](CO)O1 | -2 | . | 8 | i | 0
N#CCc1ccc(NC(=O)/C=C/c2ccc([N+](=O)[O-])o2)cc1 | . | 3 | 34* | -1 | -1
CCCOc1ccccc1C(=O)N(Cc1cccc(Br)c1)C1CCS(=O)(=O)C1 (stereo unspecified) | 0 | -1 | -6 | 0 | 0
O=C(Cc1ccccc1[N+](=O)[O-])c1ccc2c(c1)OCO2 | 2 | . | 10 | i | -1
C[C@H]1CN(c2ccccc2)C(=O)[C@@H]1CC(=O)Nc1ccc(Br)cc1 | 12 | . | -1 | -1 | -1
O=c1oc2cc(O)ccc2cc1-c1nc2ccccc2o1 | -9 | . | . | . | +
O=C(Cc1ccc(Br)cc1)N/N=C/c1ccc(-c2cccc(C(=O)O)c2)o1 | -2 | 1 | 62* | -1 | 7
Cc1ccc2c(c1)Cc1nc3ccccc3nc1-2 | -14 | 2 | 8 | 0 | 57*
N#Cc1ccccc1NC(=O)COC(=O)CCc1ccccc1 | 4 | 3 | -6 | 0 | 2
COc1ccc(/C=C2\C(=N)N3N=C(CC(=O)N4CCOCC4)SC3=NC2=O)cc1 | 9 | -1 | 10 | -2 | 2
Cc1ccc(C)c(/C(O)=C2\C(=O)C(=O)N(CCCN3CCOCC3)C2c2cccnc2)c1 (stereo unspecified) | -3 | -1 | 53* | i | -3
NS(=O)(=O)c1ccc(N/N=C/c2ccc(C(=O)O)cc2)c([N+](=O)[O-])c1 | -47 | 0 | 67* | -1 | -20
O=C(O)CCN1C(=O)/C(=C/c2ccc(-c3nc4ccccc4s3)o2)SC1=S | -2 | 5 | 5 | -5 | -3
CCOC(=O)C1=CCN(S(=O)(=O)c2cccc(Cl)c2)C1c1cccc(Br)c1 (stereo unspecified) | 1 | . | . | . | .
Nc1c(-c2ccc(Cl)cc2)cnc2c(-c3ccc(F)cc3)cnn12 | 3 | 2 | 2 | -1 | 9
CCOC(=O)C1CCN(CC(=O)c2ccc(O)c(C)c2O)CC1 | 0 | 4 | 32* | 0 | 8
COC(=O)c1cc(Cl)cc2c(C)c(C3(O)CCCCC3)[nH]c12 | -2 | 1 | -6 | i | 6

From PubChem
